# The supplement of paper PMC10849652
# Of roughly 8,800 targets only a part is listed; those with a hit were picked by preference. About 0.5% of all pairs of compound and target were hits. Values without a mark were called inactive.
# Compound: COC(=O)[C@H](CCSC)NC(=O)C1=C(C=C(C=C1)NC[C@H](CS)N)C2=CC=CC=C2
# Assay: log2 fold change, soluble protein after heating vs DMSO (PISA); higher = thermal stabilisation; K562 lysate, 10 uM; active = over 0.2 and 3.5 SD of the protein, either way, in both replicates (recomputed)
# In short: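 The values are log-two fold changes in thermal stability compared with solvent controls and come from duplicates. They were obtained by TMTpro 16plex LC-MS/MS, with channel sums equalised, on the supernatant after 21,000xg for 90 min. That supernatant came from crude K562 extract at 1 mg/mL protein treated with 10 μM compound for 30 min, heated for 3 min across 48°C-58°C, pooled and brought to 0.5% NP-40 at 4°C.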
# UniProt Q8TBX8, sequence (Q8TBX8 whole entry, looked up): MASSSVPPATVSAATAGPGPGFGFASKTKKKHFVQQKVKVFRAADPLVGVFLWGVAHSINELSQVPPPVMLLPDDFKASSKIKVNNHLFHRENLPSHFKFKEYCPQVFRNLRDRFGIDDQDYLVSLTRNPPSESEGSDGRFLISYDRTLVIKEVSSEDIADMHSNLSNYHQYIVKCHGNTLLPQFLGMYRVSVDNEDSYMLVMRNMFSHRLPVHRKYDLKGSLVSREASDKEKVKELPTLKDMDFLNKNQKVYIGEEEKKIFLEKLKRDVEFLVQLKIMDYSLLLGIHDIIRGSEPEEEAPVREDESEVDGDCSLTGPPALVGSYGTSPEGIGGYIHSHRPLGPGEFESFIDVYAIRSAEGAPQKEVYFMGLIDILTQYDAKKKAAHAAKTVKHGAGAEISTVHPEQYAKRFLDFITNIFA
# UniProt Q14671, sequence (Q14671 whole entry, looked up): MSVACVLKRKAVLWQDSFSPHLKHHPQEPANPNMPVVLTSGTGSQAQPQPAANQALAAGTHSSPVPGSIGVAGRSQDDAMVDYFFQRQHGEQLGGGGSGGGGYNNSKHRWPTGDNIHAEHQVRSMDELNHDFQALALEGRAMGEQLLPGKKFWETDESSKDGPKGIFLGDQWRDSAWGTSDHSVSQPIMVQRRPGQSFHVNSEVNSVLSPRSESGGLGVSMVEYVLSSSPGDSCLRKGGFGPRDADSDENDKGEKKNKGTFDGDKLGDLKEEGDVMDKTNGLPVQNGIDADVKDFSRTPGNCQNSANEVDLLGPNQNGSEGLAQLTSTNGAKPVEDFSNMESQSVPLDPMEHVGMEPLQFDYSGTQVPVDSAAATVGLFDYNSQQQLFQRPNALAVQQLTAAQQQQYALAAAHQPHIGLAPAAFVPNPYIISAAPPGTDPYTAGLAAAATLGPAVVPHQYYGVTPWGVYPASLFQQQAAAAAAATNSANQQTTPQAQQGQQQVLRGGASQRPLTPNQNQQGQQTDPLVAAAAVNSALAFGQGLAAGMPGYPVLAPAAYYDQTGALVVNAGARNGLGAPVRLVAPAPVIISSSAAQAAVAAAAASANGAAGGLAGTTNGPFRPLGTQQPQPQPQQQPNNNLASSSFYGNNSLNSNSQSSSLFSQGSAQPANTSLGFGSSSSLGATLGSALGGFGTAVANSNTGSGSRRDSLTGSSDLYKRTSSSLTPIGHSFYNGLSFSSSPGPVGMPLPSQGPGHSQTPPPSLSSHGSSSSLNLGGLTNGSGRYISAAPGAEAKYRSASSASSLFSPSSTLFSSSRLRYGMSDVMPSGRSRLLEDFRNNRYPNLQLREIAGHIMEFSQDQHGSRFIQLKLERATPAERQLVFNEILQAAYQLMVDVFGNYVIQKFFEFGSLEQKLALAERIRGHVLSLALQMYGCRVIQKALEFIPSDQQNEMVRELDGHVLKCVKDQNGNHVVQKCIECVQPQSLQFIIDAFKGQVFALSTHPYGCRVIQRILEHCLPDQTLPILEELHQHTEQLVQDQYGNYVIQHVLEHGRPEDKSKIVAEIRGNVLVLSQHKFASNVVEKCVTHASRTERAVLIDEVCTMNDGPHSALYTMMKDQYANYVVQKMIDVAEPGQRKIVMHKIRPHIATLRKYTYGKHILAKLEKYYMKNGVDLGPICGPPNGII
# UniProt Q13362, sequence (Q13362 whole entry, looked up): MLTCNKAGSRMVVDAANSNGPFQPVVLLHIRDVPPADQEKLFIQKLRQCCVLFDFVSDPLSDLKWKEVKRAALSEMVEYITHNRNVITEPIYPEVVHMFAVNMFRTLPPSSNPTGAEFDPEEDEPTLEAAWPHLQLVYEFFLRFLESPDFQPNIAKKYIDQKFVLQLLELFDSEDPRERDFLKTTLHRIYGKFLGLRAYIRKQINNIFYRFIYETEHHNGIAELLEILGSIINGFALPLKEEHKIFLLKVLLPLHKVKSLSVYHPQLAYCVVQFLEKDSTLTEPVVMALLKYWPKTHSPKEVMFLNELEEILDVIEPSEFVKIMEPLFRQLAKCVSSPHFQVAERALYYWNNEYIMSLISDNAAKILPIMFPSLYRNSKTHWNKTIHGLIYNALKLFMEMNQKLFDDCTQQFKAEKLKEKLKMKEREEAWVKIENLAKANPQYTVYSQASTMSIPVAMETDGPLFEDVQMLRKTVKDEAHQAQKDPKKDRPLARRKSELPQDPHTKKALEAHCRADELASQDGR
# UniProt Q9H939, sequence (Q9H939 whole entry, looked up): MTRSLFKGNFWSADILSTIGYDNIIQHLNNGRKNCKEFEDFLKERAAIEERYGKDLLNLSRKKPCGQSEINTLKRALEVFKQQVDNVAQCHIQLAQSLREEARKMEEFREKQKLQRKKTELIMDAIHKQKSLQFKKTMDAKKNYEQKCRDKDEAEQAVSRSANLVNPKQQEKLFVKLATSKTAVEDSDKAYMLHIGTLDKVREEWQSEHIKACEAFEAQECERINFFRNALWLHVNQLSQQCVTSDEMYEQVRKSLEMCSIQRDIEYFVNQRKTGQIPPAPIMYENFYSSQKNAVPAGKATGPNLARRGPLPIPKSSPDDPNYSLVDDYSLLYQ
# UniProt P07737, sequence (P07737 whole entry, looked up): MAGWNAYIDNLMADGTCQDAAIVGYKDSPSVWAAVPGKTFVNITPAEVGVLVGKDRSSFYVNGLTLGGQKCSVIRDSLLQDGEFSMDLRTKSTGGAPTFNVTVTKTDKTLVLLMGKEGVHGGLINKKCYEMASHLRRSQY
# UniProt Q8TCD6, sequence (Q8TCD6 whole entry, looked up): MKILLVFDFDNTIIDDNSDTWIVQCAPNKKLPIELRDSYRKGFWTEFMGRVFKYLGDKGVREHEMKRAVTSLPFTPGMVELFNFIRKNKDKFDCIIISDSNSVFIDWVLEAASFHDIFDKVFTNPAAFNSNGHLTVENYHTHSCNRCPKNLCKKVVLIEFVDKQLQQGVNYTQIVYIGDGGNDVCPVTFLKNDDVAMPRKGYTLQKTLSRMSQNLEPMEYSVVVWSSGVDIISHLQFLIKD
# UniProt O15530, sequence (O15530 whole entry, looked up): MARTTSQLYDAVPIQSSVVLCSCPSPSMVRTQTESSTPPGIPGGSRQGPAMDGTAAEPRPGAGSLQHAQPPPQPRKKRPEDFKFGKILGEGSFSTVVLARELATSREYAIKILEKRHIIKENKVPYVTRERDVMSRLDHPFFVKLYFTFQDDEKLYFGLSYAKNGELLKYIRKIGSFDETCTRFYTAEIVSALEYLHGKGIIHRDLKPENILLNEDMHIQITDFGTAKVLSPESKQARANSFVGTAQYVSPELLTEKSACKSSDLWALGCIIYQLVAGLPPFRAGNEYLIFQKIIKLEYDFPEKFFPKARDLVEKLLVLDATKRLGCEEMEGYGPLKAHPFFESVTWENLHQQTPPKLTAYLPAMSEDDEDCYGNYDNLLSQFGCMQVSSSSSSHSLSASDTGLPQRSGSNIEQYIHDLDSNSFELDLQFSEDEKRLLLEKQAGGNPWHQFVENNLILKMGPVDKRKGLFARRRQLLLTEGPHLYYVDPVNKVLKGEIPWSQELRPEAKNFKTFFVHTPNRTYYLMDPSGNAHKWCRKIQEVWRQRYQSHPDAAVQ
# UniProt P48426, sequence (P48426 whole entry, looked up): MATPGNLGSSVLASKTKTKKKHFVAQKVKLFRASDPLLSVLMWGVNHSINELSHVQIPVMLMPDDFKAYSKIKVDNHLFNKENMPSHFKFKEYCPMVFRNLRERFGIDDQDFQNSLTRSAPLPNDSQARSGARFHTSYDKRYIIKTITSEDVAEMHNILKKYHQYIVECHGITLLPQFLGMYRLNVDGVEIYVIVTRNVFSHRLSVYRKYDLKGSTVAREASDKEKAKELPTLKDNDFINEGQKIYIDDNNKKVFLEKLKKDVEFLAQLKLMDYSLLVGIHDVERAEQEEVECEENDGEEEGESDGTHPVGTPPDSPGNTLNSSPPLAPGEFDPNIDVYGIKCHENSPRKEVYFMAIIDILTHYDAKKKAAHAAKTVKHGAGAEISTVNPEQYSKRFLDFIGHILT
# UniProt Q15054, sequence (Q15054 whole entry, looked up): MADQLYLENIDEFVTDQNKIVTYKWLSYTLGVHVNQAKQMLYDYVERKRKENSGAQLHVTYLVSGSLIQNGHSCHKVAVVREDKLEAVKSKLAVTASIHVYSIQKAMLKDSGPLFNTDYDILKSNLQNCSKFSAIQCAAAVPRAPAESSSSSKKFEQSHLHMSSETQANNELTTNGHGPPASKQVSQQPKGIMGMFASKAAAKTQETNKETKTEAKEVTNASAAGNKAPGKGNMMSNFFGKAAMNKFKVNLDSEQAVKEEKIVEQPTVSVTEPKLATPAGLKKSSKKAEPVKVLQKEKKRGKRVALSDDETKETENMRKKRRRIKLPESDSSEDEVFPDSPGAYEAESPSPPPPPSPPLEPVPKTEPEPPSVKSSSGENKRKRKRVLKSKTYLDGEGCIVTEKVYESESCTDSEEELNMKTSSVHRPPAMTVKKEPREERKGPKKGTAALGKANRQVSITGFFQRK
# UniProt Q9Y606, sequence (Q9Y606 whole entry, looked up): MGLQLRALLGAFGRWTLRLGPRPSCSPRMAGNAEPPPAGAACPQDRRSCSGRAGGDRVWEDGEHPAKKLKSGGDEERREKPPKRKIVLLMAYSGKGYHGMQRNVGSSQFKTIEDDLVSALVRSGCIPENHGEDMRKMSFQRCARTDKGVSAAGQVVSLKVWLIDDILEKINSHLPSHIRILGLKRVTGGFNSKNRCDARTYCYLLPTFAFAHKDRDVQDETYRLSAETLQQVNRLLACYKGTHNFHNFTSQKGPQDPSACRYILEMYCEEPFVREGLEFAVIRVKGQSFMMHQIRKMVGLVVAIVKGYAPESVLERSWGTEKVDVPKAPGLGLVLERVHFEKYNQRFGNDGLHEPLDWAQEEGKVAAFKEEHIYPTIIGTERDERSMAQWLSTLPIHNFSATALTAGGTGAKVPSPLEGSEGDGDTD
row,Target,log2 fold change
1,PUS1 (UniProt Q9Y606),0.086
2,PTPN23 (UniProt Q9H3S7),-0.018
3,PDCD6IP (UniProt Q8WUM4),0.143
4,PMS2 (UniProt P54278),0.089
5,PSTPIP2 (UniProt Q9H939),0.002
6,PUM1 isoform 3 (UniProt Q14671),0
7,PICALM (UniProt Q13492),0.014
8,PTPN1 (UniProt P18031),0.014
9,PPP2R5C isoform 5 (UniProt Q13362),-0.039
10,POLD3 (UniProt Q15054),0.048
11,PIP4K2A (UniProt P48426),-0.071
12,PDS5A (UniProt Q29RF7),-0.003
13,PFN1 (UniProt P07737),-0.097
14,PLXNB2 (UniProt O15031),-0.107
15,PFAS (UniProt O15067),0.119
16,PITRM1 isoform 2 (UniProt Q5JRX3),0.228 (active)
17,PPP1R8 (UniProt Q12972),-0.049
18,PLEKHF1 (UniProt Q96S99),-0.009
19,PRKACB isoform 2 (UniProt P22694),-0.05
20,PIP4K2C (UniProt Q8TBX8),-0.085
21,PDPK1 (UniProt O15530),0.109
22,PIK3C3 (UniProt Q8NEB9),0.015
23,PHOSPHO2 (UniProt Q8TCD6),0.356 (active)
